According to the supplement of paper PMC9694430:

Columns and labels:
Test in all cases: thermal shift delta Tm vs DMSO control; higher = stronger stabilization (binding)
Details in all cases: 12.5 µM; protein concentration 2 µM
[1] = system: LOC_OS01G01410-cb001
How it was run: (§1)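 Heating from 25°C to 95°C at 0.05°C/s, fluorescence was recorded for 19.5 μl wells of 2 μM E. coli-expressed, purified rice kinase domain in 100 mM potassium phosphate pH 7.5, 150 mM NaCl, 10% glycerol and 5 × SYPRO Orange with compound in DMSO. Boltzmann fits gave melting temperatures for this differential scanning fluorimetry assay. The shift reported is the mean of three replicates against the DMSO-only protein.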

[2] = system: LOC_OS01G02750-cb003
How it was run: as §1

[3] = system: LOC_OS01G10900-cb004
How it was run: as §1

[4] = system: LOC_OS01G13800-cb001
How it was run: as §1

[5] = system: LOC_OS01G14860-cb001
How it was run: as §1

[6] = system: LOC_OS01G21960-cb002
How it was run: as §1

[7] = system: LOC_OS01G39600-cb002
How it was run: as §1

[8] = system: LOC_OS01G48390-cb002
How it was run: as §1

[9] = system: LOC_OS01G51400-cb002
How it was run: as §1

[10] = system: T1, LOC_OS01G52050-cb004
T1 sequence (whole entry): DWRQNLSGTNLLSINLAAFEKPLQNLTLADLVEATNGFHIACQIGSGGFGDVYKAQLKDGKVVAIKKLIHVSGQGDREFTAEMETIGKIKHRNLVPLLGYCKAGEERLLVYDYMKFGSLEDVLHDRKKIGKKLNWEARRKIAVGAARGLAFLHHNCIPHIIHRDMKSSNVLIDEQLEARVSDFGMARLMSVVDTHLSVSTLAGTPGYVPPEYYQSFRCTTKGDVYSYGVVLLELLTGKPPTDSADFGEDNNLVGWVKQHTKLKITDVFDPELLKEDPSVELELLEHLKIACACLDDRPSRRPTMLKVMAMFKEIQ
How it was run: as §1

[11] = system: LOC_OS01G57100-cb003
How it was run: as §1

[12] = system: LOC_OS01G60330-cb001
How it was run: as §1

[13] = system: LOC_OS01G60700-cb002
How it was run: as §1

[14] = system: LOC_OS01G63280-cb003
How it was run: as §1

[15] = system: LOC_OS01G67340-cb003
How it was run: as §1

[16] = system: LOC_OS01G70970-cb002
How it was run: as §1

[17] = system: LOC_OS02G07810-cb001
How it was run: as §1

[18] = system: LOC_OS02G08530-cb003
How it was run: as §1

[19] = system: LOC_OS02G14120-cb001
How it was run: as §1

[20] = system: LOC_OS02G17970-cb001
How it was run: as §1
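Further: purified Escherichia coli-expressed rice kinase domain construct.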

SMILES | thermal shift delta Tm [1] [°C] | thermal shift delta Tm [2] [°C] | thermal shift delta Tm [3] [°C] | thermal shift delta Tm [4] [°C] | thermal shift delta Tm [5] [°C] | thermal shift delta Tm [6] [°C] | thermal shift delta Tm [7] [°C] | thermal shift delta Tm [8] [°C] | thermal shift delta Tm [9] [°C] | thermal shift delta Tm [10] [°C] | thermal shift delta Tm [11] [°C] | thermal shift delta Tm [12] [°C] | thermal shift delta Tm [13] [°C] | thermal shift delta Tm [14] [°C] | thermal shift delta Tm [15] [°C] | thermal shift delta Tm [16] [°C] | thermal shift delta Tm [17] [°C] | thermal shift delta Tm [18] [°C] | thermal shift delta Tm [19] [°C] | thermal shift delta Tm [20] [°C]
CS(=O)(=O)c1ccc(-c2cnc(N)c(C(=O)Nc3ccccc3)n2)cc1 | 1.64 | 0.51 | 0.6 | 0 | 5.11 | 1.15 | 1.65 | 0.08 | 0.3 | 0.77 | 0.59 | 1.29 | 0.17 | 0.26 | 0.52 | 1.04 | 0.54 | 0.71 | -0.32 | -0.36
COc1cc(Nc2ncc3c(n2)-c2ccc(Cl)cc2C(c2c(F)cccc2OC)=NC3)ccc1C(=O)O [Alisertib (MLN8237)] | 0.87 | 0.27 | -0.01 | -0.04 | 0.35 | -0.3 | 3.62 | -0.18 | -0.33 | 0.48 | 0.2 | 0.56 | 0.66 | 0.76 | 0.39 | 0.83 | 0.08 | 0.3 | 4.62 | 0.21
O=C1c2c(O)cc(O)cc2OC(c2ccc(O)c(O)c2)C1O (stereo not given) [Taxifolin (Dihydroquercetin)] | 0.87 | 0.83 | 0.4 | 0.01 | 0.34 | 0.61 | 0.19 | 0.17 | 0.11 | 0.49 | 1.27 | 0.28 | 0.38 | 0.25 | 0.07 | 0.29 | 0.09 | 0.73 | 0.32 | 0.67
COc1ccccc1-c1cc(Nc2cccc(CS(N)(=O)=O)c2)ncn1 | 0.57 | 1.83 | -0.11 | 0.56 | 1.07 | 1.02 | -0.27 | 0.79 | 0.36 | 0.9 | 2.72 | 0.45 | 1.21 | 0.28 | 0.81 | 0.41 | 0.75 | 1.15 | 1.66 | 1.02
O=C(Nc1cccnc1)c1cc(-c2ccnc(F)c2)ccc1OCc1ccccc1 | 2.5 | 0.28 | -0.53 | 0.66 | -0.01 | 0.38 | -0.21 | 0.88 | 0.01 | -0.04 | 0.33 | 0.69 | 0.86 | -0.26 | 0.85 | 0.12 | 0.46 | 2.26 | 0.34 | 0.6
C=CC(=O)Nc1cccc(Nc2nc(Nc3ccc(Oc4ccnc(C(=O)NC)c4)cc3)ncc2F)c1 | 4.52 | 1.34 | 1.05 | 0.7 | 4.66 | 2.14 | 1.74 | 0.98 | 0.31 | 3.1 | 2.13 | 6.9 | 1.08 | 0.49 | 0.92 | 1.63 | 0.76 | 2.72 | 6.96 | 0.81
COc1cc(N2CCN(C)CC2)ccc1Nc1ncc2c(n1)N(C)c1ccccc1C(=O)N2 | 0.72 | 1.11 | 1.07 | -0.23 | 0.43 | 0.53 | 0.75 | 0.41 | 0.22 | -0.22 | 0.71 | 0.79 | 1.11 | 0.14 | 0.39 | 0.32 | 0.41 | 0.62 | 2.52 | 0.53
CC(C)(O)CNc1ncc(-c2ccnc(Nc3ccnc(Cl)c3)n2)c(CC2CC2)n1 | 0.77 | 0.82 | 4.56 | -0.19 | 2.06 | 0.91 | -0.42 | 0.33 | 0.19 | 0.5 | 0.99 | 1.94 | 0.32 | -0.09 | 0.66 | 0.37 | 0.23 | 0.89 | 1.97 | -0.17
C=CC(=O)N1CC[C@@H](Oc2nc(Nc3ccc(N4CCC(N5CCN(C)CC5)CC4)cc3)c(C(N)=O)nc2CC)C1 [Naquotinib(ASP8273)] | 5.21 | 1.59 | 4.44 | -0.4 | 4.17 | 2.68 | 1.51 | 3.38 | -0.03 | 2.34 | 0.96 | 9.41 | 0.02 | 0.22 | 1.05 | 5.67 | -0.78 | 4.36 | 8.5 | 0.57
NC(=O)c1ccc(N(C(N)=O)c2c(F)cccc2F)nc1-c1ccc(F)cc1F | 0.34 | 0.53 | 0.19 | -0.47 | -0.12 | 0.57 | -1.78 | 0.07 | 0.14 | -0.21 | -0.23 | -0.16 | 0.91 | -0.21 | -0.08 | 0.4 | 0.66 | 0.7 | -0.49 | 0.09
CN1CC[C@H](c2c(O)cc(O)c3c(=O)cc(-c4ccccc4Cl)oc23)[C@H](O)C1 [Flavopiridol (Alvocidib)] | 0.72 | 0.39 | 0.16 | 0.35 | 4.54 | 1.94 | 1.37 | 0.03 | -0.2 | 0.8 | 0.96 | 0.94 | 0.39 | 0.37 | -0.01 | 1.4 | 0.63 | 1.53 | 1.28 | -0.3
C=CC(=O)N1CCC(Oc2cc3c(Nc4ccc(Cl)c(Cl)c4F)ncnc3cc2OC)CC1 [Poziotinib (HM781-36B)] | 0.75 | 0.07 | 0.6 | -0.34 | 0.65 | 0.36 | 1.56 | 0.49 | -0.16 | 1.24 | 0.31 | -0.17 | 0.72 | 0.26 | 0.45 | 0.11 | -0.05 | 1.45 | 1.12 | 0.35
COc1cc(Nc2ncc(F)c(Nc3ccc4c(n3)N(COP(=O)(O)O)C(=O)C(C)(C)O4)n2)cc(OC)c1OC [R788 (Fostamatinib) Disodium] | 0.8 | 1.55 | 0.2 | 0.19 | 1.64 | 1.94 | 5.17 | 0.57 | 0.49 | 1.51 | 1.79 | 1.17 | 1.17 | 1.12 | 0.57 | 1.43 | 0.47 | 0.82 | 5.05 | 1.55
CC(C)(C)c1nc(-c2cccc(NS(=O)(=O)c3c(F)cccc3F)c2F)c(-c2ccnc(N)n2)s1 | 1.54 | 0.76 | 0.26 | 0.08 | 8.58 | 1.84 | -9.31 | 0.37 | 0.33 | 1.56 | 2.01 | 7.29 | 1.89 | 19.8 | 1.21 | 3.43 | 1.44 | 1.92 | 3.94 | 1.55
CCNC(=O)Nc1ccc(-c2nc(N3CCOC[C@@H]3C)c3c(n2)C(C)(C)S(=O)(=O)C3)cc1 | 0.67 | 1.05 | 0.47 | 0.09 | 0.6 | 0.34 | -0.26 | -0.02 | 0.22 | 3.06 | 2.26 | 0.52 | -0.02 | 0.04 | 0.5 | 0.57 | -0.58 | 0.6 | 1.4 | -0.21
COc1cccc(-c2cc(=O)c3ccccc3o2)c1N | 1.2 | 0.8 | -0.05 | 0.1 | 0.1 | -0.03 | 0.91 | -0.01 | 0.02 | 0.01 | -0.23 | 0.99 | 0.39 | -0.2 | -0.8 | 0.32 | 0.94 | 0.37 | -0.3 | -0.31
Cc1cc(Nc2cc(N)ncn2)c(=O)n2c1C(=O)NC21CCCCC1 | 0.09 | 0.56 | 3.66 | -0.03 | 1.91 | 0.49 | -0.58 | -0.04 | 0.24 | -0.14 | 1.68 | 0.51 | -0.25 | -0.02 | 0.19 | 0.38 | -1.2 | 0.72 | 2.1 | -0.32
CC(C)(O)CC(=O)NCCn1ccc2ncnc(Nc3ccc(Oc4cccc(C(F)(F)F)c4)c(Cl)c3)c21 | 1.78 | 3.42 | 1.92 | 0.44 | 1.32 | 1.64 | 3.99 | 2.26 | 1.72 | 4.47 | 2.91 | 5.27 | 0.11 | 1.26 | 1.33 | 1.03 | 1.53 | 0.93 | 1.51 | 0.83
CCOc1ccn(-c2ccc(F)cc2)c(=O)c1C(=O)Nc1ccc(Oc2ccnc(N)c2Cl)c(F)c1 | 0.18 | 1.95 | 0.48 | 0.21 | 3.61 | 0.65 | -0.36 | 2.33 | 0.21 | 0.98 | 1.62 | 0.89 | 0.32 | 6.59 | 0.42 | 0.37 | 1.56 | 1.41 | 4.74 | 1.32
O=C(NCc1ccccc1)c1csc(Nc2ccncn2)n1 [Thiazovivin] | 0.06 | 1.66 | 2.94 | 1.01 | 3.98 | 2.52 | 0.44 | 0.4 | 0.24 | 2.17 | 1.74 | 1.17 | 0.63 | 0.81 | 0.47 | 0.09 | 1.58 | 0.69 | 0.71 | 1.26
CS(=O)(=O)N1CCc2c(-c3cnc(N)nc3)nc(N3CCOCC3)nc21 | 0.53 | 3.27 | -0.12 | 0.32 | 0.7 | 0.72 | -0.17 | 0.96 | 0.18 | 0.32 | 1.64 | 1.56 | 0.95 | 0.4 | 1.13 | 0.73 | 1.06 | 1.51 | 1.15 | 0.81
